Screens as filed in PubChem.
The list is not random: actives were taken first. Their share in the collection is about 10%.
G9a block – blocks human histone lysine methyltransferase G9a | actives 8.8% (n = 350,000) | Q96KQ7 | G9a H3K9 monomethylation, AlphaScreen, 2 h | Potency, µM (doses to about 102 µM), hits mostly inhibitors; further: nearly all actives have a fitted effect of over 75% in size
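Enzyme 20 nM + cpd, 15 min RT; add b-H3K9 pep 500 nM / SAM 20 uM; 2 h RT; anti-H3K9me1 Ab 0.5 ug/mL + SA donor / anti-rabbit acceptor beads 20 ug/mL each, 10 min; AlphaScreen read.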
JMJD2A Tudor – inhibitors of human JMJD2A Tudor domain | Potency, µM (top dose mostly 114 µM), actives largely listed as inhibitors | AlphaScreen JMJD2A-Tudor / H3K4me3 peptide binding | actives 4.4% (n = 390,000) | O75164; further: nearly all actives have a fitted effect of over 50% in size
HP1b chromo inh – blocks HP1-beta chromodomain binding to methylated histone tails | actives 0.56% (n = 390,000) | Potency, µM (highest dose often 114 µM), hits mostly inhibitors | AID 540317 | AlphaScreen HP1-beta / biotin-H3K9me3 peptide binding; further: nearly all actives have a fitted effect of over 70% in size
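AlphaScreen: HP1-beta (50 nM) preformed 30 min with biotin-H3(1-18)K9me3 peptide (50 nM) in PBS pH 7.4, 0.01% Tween-20. Compound added for 30 min at RT, then streptavidin donor/nickel chelate acceptor beads (10 ug/mL) for 30 min.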
BAZ2B block – BAZ2B (human) inhibition. Potency, µM (highest dose often 114 µM), usual class: inhibitors. actives 4.4% (n = 360,000). AID 504333. Q9UIF8. AlphaScreen BAZ2B-H3K14Ac peptide displacement; further: nearly all actives have a fitted effect of over 60% in size
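Multi-concentration screen (max 110 uM) measuring displacement of acetylated histone H3 peptide from BAZ2B by AlphaScreen, using 50 nM protein, 50 nM peptide and 10 ug/mL streptavidin donor plus Ni-chelate acceptor beads.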
L3MBTL1 block – inhibitors of human L3MBTL1 | AID 485360 | Q9Y468 | actives 0.66% (n = 230,000) | AlphaScreen L3MBTL1–H3K9me1 peptide binding | Potency, µM (top dose mostly 57.1 µM), hits mostly inhibitors; further: nearly all actives have a fitted effect of over 60% in size
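AlphaScreen proximity signal between nickel-chelate acceptor and streptavidin donor beads (final 10 ug/mL) reports binding of 50 nM L3MBTL1 to 75 nM biotin-H3 K9me1 peptide; complex incubated with compounds 30 min at room temperature; cefsulodin titration as control.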
GLS inhibitor – inhibitors of human glutaminase (GLS); actives 0.21% (n = 410,000); GLS enzymatic activity, qHTS titration; Potency, µM (series often up to 45.5 µM), actives largely listed as inhibitors
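Human kidney-isoform GLS in 45 mM KH2PO4 pH 8.2, 0.02% Tween-20, with compound, started with 1mM L-Glutamine (added stock). Glutamate oxidase/HRP/Amplex red coupled fluorescence read at start and after 30 min at RT.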
Large screens that a line does not name were inactive. The call rests on the fitted dose curve; in most records, active means well fitted curve in the direction sought with a large enough effect; inconclusive means small, poorly fitted or top-dose-only effect, or another doubt; inactive means no such curve, though single readings can be large; an effect the other way counts as inactive or inconclusive.

CCOC(=O)c1c(S(=O)(=O)N2CCC(C(=O)NCc3ccccc3Cl)CC2)c(C)n(C)c1C	none (no result: L3MBTL1 block)
CSc1nsc(/C=C/Nc2ccc(C)cc2)c1C#N	G9a block 2.2µM, BAZ2B block inconclusive (no result: L3MBTL1 block)
Cc1ccc(S(=O)(=O)CC(=O)Nc2nc(C(C)(C)C)cs2)cc1	G9a block 40µM (no result: L3MBTL1 block)
O=C(Cn1c(=O)oc2cc(S(=O)(=O)N3CCCCC3)ccc21)Nc1cccc(Cl)c1	BAZ2B block inconclusive (no result: L3MBTL1 block)
COc1cccc(CNC(=O)CSc2ncc(S(=O)(=O)c3ccc(Br)cc3)c(=O)[nH]2)c1	none (no result: L3MBTL1 block)
CCc1c(C)c2ccc(O)c(CN3CCN(c4cc(Cl)ccc4C)CC3)c2oc1=O	none (no result: L3MBTL1 block)
O=C(NCCc1ccc(Cl)cc1)C(=O)NCC(c1ccc2c(c1)OCO2)N1CCOCC1 (stereo not given)	none (no result: L3MBTL1 block)
CCN(CC)S(=O)(=O)c1cccc(-c2n[nH]c(=S)n2/N=C/c2ccc(OC(F)F)cc2)c1	G9a block 1.8µM, JMJD2A Tudor inconclusive, HP1b chromo inh inconclusive, BAZ2B block inconclusive
CCCOCc1ccc(O)c2ncccc12	JMJD2A Tudor 56µM, BAZ2B block 13µM, L3MBTL1 block 28µM
O=C(/C=C/c1ccccc1)N1CCOCC1	none (no result: L3MBTL1 block)
O=[N+]([O-])c1ccc(C[n+]2cccc3ccc4cccnc4c32)cc1	JMJD2A Tudor 11µM, BAZ2B block 13µM, GLS inhibitor inconclusive (no result: G9a block)
COc1ccc(Cl)cc1Nc1sc(C(=O)c2ccccc2)c(N)c1C(=O)Nc1ccccc1	G9a block 16µM, JMJD2A Tudor inconclusive, HP1b chromo inh inconclusive, BAZ2B block inconclusive (no result: L3MBTL1 block)
CC(=O)/C(C#N)=C1\NC(=O)C(Cc2ccccc2)S1 (stereo not given)	none
CC(C)C(=O)NC(=S)/C=C1/N(C)c2ccccc2C1(C)C	G9a block 40µM, JMJD2A Tudor 40µM, HP1b chromo inh 50µM, BAZ2B block 32µM
CC(C)(C)N(CC#CCC(O)(c1ccccc1)c1ccccc1)CCO	G9a block 8.91µM, JMJD2A Tudor 22.4µM, BAZ2B block 79.4µM
CC(=O)N1C(=O)/C(=C2\SC(=S)N(c3c(C)n(C)n(-c4ccccc4)c3=O)C2=O)c2ccccc21	G9a block 4µM, HP1b chromo inh inconclusive
COc1ccc(C(=O)C(C)OC(=O)CCN2C(=O)C3CC=CCC3C2=O)cc1 (stereo not given)	G9a block 7.9µM
COc1cc(NC(=O)CCc2c(C)nc3c(-c4ccc(F)cc4)c(C)nn3c2C)cc(OC)c1OC	none (no result: L3MBTL1 block)
CCOc1ccccc1NC(=O)C(CC(C)C)NS(=O)(=O)c1ccc2c(c1)CCN2C(C)=O (stereo not given)	none (no result: BAZ2B block, L3MBTL1 block)
COCCN(C(C)=O)c1nnc(-c2ccccn2)s1	BAZ2B block 56.2µM
NNc1nc2c(Cl)c(Cl)ccc2s1	G9a block inconclusive, JMJD2A Tudor 10µM, BAZ2B block 50µM
CCCn1nnnc1NCc1ccccc1Cl	none
COc1ccccc1OCCCCN1CCC(C)CC1	G9a block 25µM, JMJD2A Tudor 13µM, HP1b chromo inh inconclusive, BAZ2B block inconclusive (no result: L3MBTL1 block)
CCOc1ccc(OCC)c(Nc2cc(C)nc3nc(-c4ccco4)nn23)c1	none (no result: L3MBTL1 block)
CCCn1c(=N)c(C(=O)NC(C)c2ccccc2)cc2c(=O)n3ccccc3nc21 (stereo not given)	none (no result: L3MBTL1 block)
CCN1C(=O)CC(Sc2ccccc2C(=O)O)C1=O (stereo not given)	G9a block inconclusive, BAZ2B block inconclusive (no result: L3MBTL1 block)
C=Cc1ccc(CN2C(=O)N(c3ccc(CC)cc3)S(=O)(=O)c3ccccc32)cc1	none (no result: L3MBTL1 block)
CN(C)CCCNC(=O)c1ccc(/C=N/O)nc1	JMJD2A Tudor 1.4µM
CN(C)c1cccc(C(=O)NC2CCCCCC2)c1	G9a block 8.9µM, JMJD2A Tudor inconclusive
CCCn1c(N2CCN(C(=O)Nc3ccccc3)CC2)nc2ccccc21	none
C=CCOc1c(Br)cc(/C=N/Nc2ccc(C(=O)O)cc2)cc1OCC	G9a block 3.16µM
OCCN(Cc1ccccc1)CC1CCCCC1	G9a block 11.2µM, JMJD2A Tudor 22.4µM, BAZ2B block inconclusive (no result: L3MBTL1 block)
